From PubChem
Shown are actives, neighbours in structure and some others; about 6% of the full set was active somewhere.
Tau FP inhib: qHTS for Inhibitors of Tau Fibril Formation, Fluorescence Polarization; hit rate 0.39% among 280,000; Potency, µM (series often up to 57.7 µM), usual class: inhibitors; K18 P301L tau heparin fibrillization, Alexa594 FP, 6 h; Microtubule-associated protein tau (Homo sapiens), P10636; AID 1468, 2008; further: nearly all actives have a fitted effect of over 55% in size
Target sequence (P10636 561-689 P618L limits assumed): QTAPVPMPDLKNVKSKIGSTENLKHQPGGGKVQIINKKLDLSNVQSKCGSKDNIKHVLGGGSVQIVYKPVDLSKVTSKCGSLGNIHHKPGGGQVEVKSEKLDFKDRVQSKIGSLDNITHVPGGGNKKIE
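Read-out: fluorescence polarization of Alexa 594-labeled tau (0.24 uM), 555 nm excitation, 632 nm emission. Mixtures held 15 uM unlabeled K18 P301L, compound and 20 uM heparin, pH 7 acetate buffer, incubated 6 hr at 37 C.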
PLK1 PBD inh: qHTS for Inhibitors of PLK1-PDB (polo-like kinase 1 - polo-box domain): Primary Screen. Serine/threonine-protein kinase PLK1 (Homo sapiens), P53350. Plk1 PBD binding of FITC phosphopeptide, fluorescence polarization. Potency, µM, actives largely listed as inhibitors. hit rate 2.8% among 360,000. AID 720504, 2013; further: series mostly up to about 57 µM; nearly all actives have a fitted effect of over 65% in size
VDR inhibitor: Inhibitors of the vitamin D receptor (VDR): qHTS; Vitamin D3 receptor (Homo sapiens), P11473; VDR-SRC2-3 peptide fluorescence polarization, 2 h; Potency, µM, usual class: inhibitors; hit rate 0.93% among 400,000
Target sequence (P11473 whole entry, looked up): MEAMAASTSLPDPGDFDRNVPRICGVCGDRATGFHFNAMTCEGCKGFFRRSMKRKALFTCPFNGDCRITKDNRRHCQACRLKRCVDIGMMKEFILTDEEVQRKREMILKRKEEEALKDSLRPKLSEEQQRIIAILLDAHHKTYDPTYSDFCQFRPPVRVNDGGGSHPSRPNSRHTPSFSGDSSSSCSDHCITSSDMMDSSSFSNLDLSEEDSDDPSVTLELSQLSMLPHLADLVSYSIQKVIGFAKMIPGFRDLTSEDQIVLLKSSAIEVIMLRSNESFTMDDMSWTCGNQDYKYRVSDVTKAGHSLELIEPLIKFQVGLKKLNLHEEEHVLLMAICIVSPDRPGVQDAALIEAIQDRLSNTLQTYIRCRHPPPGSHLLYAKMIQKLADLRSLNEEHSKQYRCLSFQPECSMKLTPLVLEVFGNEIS
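Signal is fluorescence polarization, reporting how far test compounds block the interaction of VDR with the SRC2-3 coregulator peptide after a 2 h room-temperature incubation.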
Sfp inh: qHTS Assay for Inhibitors of Bacillus subtilis Sfp phosphopantetheinyl transferase (PPTase); 4'-phosphopantetheinyl transferase ffp (Bacillus subtilis), Q9F4F7; Biochemical Sfp PPTase activity, qHTS; Potency, µM, hits mostly inhibitors; hit rate 3.5% among 310,000; AID 1490, 2009;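 further: the enzyme is Sfp with the accession as filed and its product quenches rhodamine fluorescence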
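Compounds were incubated with enzyme (final 15 nM) for 15 min at room temperature before substrate addition started the reaction. Fluorescence at 525 nm excitation, 598 nm emission was recorded immediately and after 30 minutes.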
Tau fluor counter: Counterscreen qHTS for Inhibitors of Tau Fibril Formation, Fluorescence Polarization. tau K18 P301L Alexa594 fluorescence, heparin fibrillization. Potency, µM (series often up to 57.7 µM). hit rate 0.93% among 280,000; further: nearly all actives have a fitted effect of over 55% in size
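Human tau K18 P301L (15 uM unlabeled, 0.24 uM Alexa 594-labeled) in 100 mM sodium acetate pH 7 with 20 uM heparin, 6 hr at 37 C. ThT 30 uM added, 1 hr ambient; Alexa 594 FP and total fluorescence read at 555/632 nm.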
Tau ThT inhib: qHTS for Inhibitors of Tau Fibril Formation, Thioflavin T Binding; Microtubule-associated protein tau (Homo sapiens), P10636; recombinant tau K18 P301L (four-repeat tau fragment), heparin-induced fibrillization, ThT fluorescence; Potency, µM (doses to about 57.4 µM), most hits filed as inhibitors; hit rate 2.1% among 270,000; AID 1460, 2008; further: nearly all actives have a fitted effect of over 55% in size
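In this qHTS, human K18 P301L tau is incubated with compound and heparin for 6 hr at 37 C, and Thioflavin T fluorescence then reports fibril load.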
A number is an active result; - = inactive; ? = inconclusive; . = no result given; ! = not confirmed by another sample; [ ] = another dose, or the depositor's remark. The call rests on the fitted dose curve; in most records, active means well fitted curve in the direction sought with a large enough effect; inconclusive means small, poorly fitted or top-dose-only effect, or another doubt; inactive means no such curve, though single readings can be large; an effect the other way counts as inactive or inconclusive.

SMILES	Tau FP inhib	PLK1 PBD inh	VDR inhibitor	Sfp inh	Tau fluor counter	Tau ThT inhib
COc1cccc(/C=C2/C(=O)NN(c3ccccc3)C2=O)c1	.	5.3µM	?	?	.	.
O=C(Nc1ccc(OC(F)F)cc1)c1ccccn1	-	-	-	-	-	-
Oc1c(I)cc(I)c2cccnc12	-	?	35.5µM!	50.1µM!	-	-
N#CC12CCCCC1CC1CCCCC1(C#N)N2CCO (stereo not given)	-	-	-	-	-	-
CCOc1cccc2sc(N3CCN(C(=O)C(C)(C)C)CC3)nc12	-	.	-	.	-	-
COc1ccccc1N1CCN(c2nc(C)nc3c2oc2ccccc23)CC1	-	-	-	25µM	-	?
COc1ccc(N(CC2CO2)S(=O)(=O)c2ccc(C)cc2)cc1 (stereo not given)	.	-	-	-	.	.
CN(C)S(=O)(=O)c1cccc(NC(=O)COC(=O)c2ccc3ccccc3n2)c1	.	-	-	.	.	.
CCOC(=O)c1nc(S(C)(=O)=O)ncc1Cl	-	21µM	56µM	-	-	?
Fc1ccc(Nc2ncnc3ccc(-c4ccoc4)cc23)cc1	.	.	39.8µM	-	.	.
Cc1ccc(NC(=O)Cc2ccc(Cl)c(Cl)c2)cc1S(=O)(=O)N(C)C	?	-	-	-	?	-
CCOC(=O)Cn1c(=O)n(-c2ccc(Cl)cc2)c2nc(-c3ccc(Cl)cc3)nc(C(N)=O)c21	-	.	-	.	-	-
Cc1ccc(OCCn2c(-c3ccc(Cl)cc3)nc3ccccc3c2=O)c(C)c1	-	.	-	.	-	-
O=C(NCc1ccccc1Cl)c1ccc2c(c1)ncn2-c1cccc(F)c1	-	.	-	.	-	-
CCOC(=O)c1ccc(NC(=O)NCCOCCn2c(=O)oc3ccccc32)cc1	-	.	-	.	-	?
CSc1cccc(NC(=S)N(CCCN2CCCC2)Cc2cccn2Cc2ccc(Cl)cc2)c1	-	-	-	79µM	?	?
N#Cc1ccc(N/N=C/c2cn(-c3ccccc3)nc2-c2ccccc2)c([N+](=O)[O-])c1	-	-	-	-	-	-
COC(=O)[C@@]12C[C@@H](CC(=O)NCc3cccc(C(F)(F)F)c3)C(=O)N(Cc3ccc4c(c3)OCO4)C1=CCC(C)(C)C2	.	-	.	.	.	.
CCCCCCCCN1C(=O)[C@H](CC(=O)NCCC(C)C)C[C@@]2(C(=O)OC)CCCCC=C12	.	-	.	.	.	.
C/C(=N/NC(=O)c1cnccn1)c1ccncc1	-	-	-	-	-	-
Cc1ccc(NC(=O)/C=C\C(=O)NCC(=O)O)cc1	-	-	-	71µM	-	-
O=C(O)c1ccc(-c2ccc(/C=c3/sc4nc5ccccc5n4c3=O)o2)cc1Cl	.	-	?	50µM	.	.
O=C(/C=C/c1ccco1)c1cccnc1	.	-	-	50µM	.	.
O=C(Cc1ccccc1I)Nc1ccccc1	-	.	.	-	-	-
COc1ccc(CNC(=O)Cn2c(SCC(=O)Nc3ccc(C)c(C)c3)nc3ccccc32)cc1	-	.	-	.	-	-
SMILES	Tau FP inhib	PLK1 PBD inh	VDR inhibitor	Sfp inh	Tau fluor counter	Tau ThT inhib
Cc1ccc(C2Nc3ccccc3-c3nc4ccccc4n32)o1 (stereo not given)	?	-	-	-	32µM[quencher]	?
Cc1cc(C(=O)CCl)c(C)n1CCc1ccc(F)cc1	-	-	-	-	-	-
CCc1ccc(NC(=O)/C(C#N)=C\c2ccc(OC)c(C(=O)O)c2)cc1	-	-	-	-	-[2.34 µM]	-
O=C(Cn1c(C(F)(F)F)nc2ccccc21)Oc1cccc(C(F)(F)F)c1	-	-	-	79µM	-	?
Cc1ccccc1NC(=O)CN1C(=O)COc2ccc(Cl)cc21	-	24µM	-	-	-	-
CCOC(=O)CSc1nsc(SCC(=O)OCC)c1C#N	-	-	-	-	-	?
CCN(CC)S(=O)(=O)c1ccc(O)c(C(=O)OCC(=O)N2CCCc3ccccc32)c1	.	-	.	.	.	.
CC1(C)CC(=O)c2cnc(N3CCc4ccccc43)nc2C1	-	-	-	?	-	?
O=C1CSC2(N1)C1CC3CC(C1)CC2C3 (stereo not given)	-	-	-	-	-	-
COc1ccc(-c2nc(SCC(=O)Nc3ccc4c(c3)OCCO4)c(-c3ccc(C)cc3)[nH]2)cc1OC	-	.	-	.	7.9µM[quencher]	?
CCOC(=O)c1c(/N=C/c2cccc([N+](=O)[O-])c2O)sc(C)c1C	-	?	?	39.8µM	-	?
O=C(Nc1ccc(Cl)cc1)N1CCN(c2ccccc2)CC1	-	27µM	-	-	-	-
O=C(Cn1cnc2sc3c(c2c1=O)CCCC3)NCC(=O)Nc1c(F)cccc1F	.	34µM	-	-	.	.
COc1ccc(-c2nc3c(c4c2C[C@H](c2ccccc2)OC4)CN(C(=O)NCc2ccco2)CC3)c(C)c1	-[11.6 µM]	.	.	-	-[11.6 µM]	-[11.5 µM]
N#Cc1ccc(-c2cccnc2)nc1SCC(=O)c1ccccc1	-	-	-	-	?	4.5µM
[C-]#[N+]c1cc(-c2ccncc2)c(C)[nH]c1=O	-	.	-	-	-	-
O=C(O)CCN1C(=O)c2ccc(NC(=O)CSc3ccccc3)cc2C1=O	-	27µM	?	-	-	-
COc1ccc(-c2csc(C(O)c3ccc(F)c(OC)c3)n2)cc1 (stereo not given)	.	-	.	.	.	.
CC(NC(=O)/C=C/c1ccco1)c1nc2ccccc2n1Cc1cccc(Cl)c1 (stereo not given)	-	-	-	28µM	-	-
COc1ccc(N/C=C2\C(=O)CCc3c2oc2cc(Cl)c(O)c(Cl)c32)cc1	-	-	-	-	?	2.5µM
O=C(NC1CCSc2ccccc21)c1ccc(F)c(S(=O)(=O)N2CCOCC2)c1 (stereo not given)	.	-	-	50µM	.	.
COc1ccccc1NS(=O)(=O)c1cc(NC(=O)c2ccccc2C)ccc1N1CCOCC1	.	-	-	.	.	.
Cc1cc(NCc2ccccc2)nc(-c2ccccc2O)n1	?	-	-	-	13µM[quencher]	?
O=C(N=Nc1c(O)n(Cc2ccccc2)c2ccccc12)c1ccc(O)cc1	-	-	-	-	?	14µM
COCCSc1ccccc1C(=O)Nc1nccs1	-	-	-	-	-	-
c1cc(-c2ccc3nncn3c2)ccc1CN1CCOCC1	.	-	.	.	.	.
S=c1[nH]cnc2sc(Nc3ccccc3)nc12	?	-	70.8µM	2.24µM	-	?
CC(=O)N1CCN(c2ccc(NCc3ccc(C)s3)cc2)CC1	?	-	?	50µM	?	?
